# High-throughput results: PubChem, several laboratories
# Sa RN4220 lethal: S. aureus RN4220 growth inhibition; 330,000 tested, 0.33% active; AID 1259311; OD600, 16 h; inhibition, % (no concentration beside the values); in the data active = inhibition above about 85%;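 also: plate controls were untreated cells for no effect and reference antibiotic for full effect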
# Mtb hypoxia rep: inhibitors of hypoxia-regulated fluorescent reporter in Mycobacterium tuberculosis | M. tuberculosis hypoxia-regulated fluorescent reporter, fluorescence | fluorescence inhibition, % (concentration not given with the values) | 300,000 tested, 0.1% active; in the data active = fluorescence inhibition mostly above about 23%, no sharp cut-off; inactive = mostly below about 17%
# CCHF vOTU inh-1: CCHFV vOTU protease inhibition | Pep-AMC fluorescence | inhibition, % at 11.5 µM | 370,000 tested, 0.55% active | AID 651958; also: 0% = vehicle wells with enzyme and 100% = no enzyme wells
# SSB-PriA inh: blocks PriA binding to SSB C-terminal tail. AlphaScreen SSBct-PriA binding, biotinylated peptide. 430,000 tested, 0.6% active. inhibition, % at 33 µM; in the data active = inhibition mostly above about 37%, no sharp cut-off; inactive = mostly below about 20%;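 also: plate controls were negative control peptide for no effect and reference peptide for full effect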
# Sa ugtP lethal: growth inhibition of S. aureus ugtP deletion strain; S. aureus RN4220 ugtP deletion, OD600 growth, 16 h; growth inhibition, % (no concentration beside the values); 330,000 tested, 0.54% active; in the data active = growth inhibition above about 68%;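 also: plate controls were untreated wells for no effect and antibiotic for full effect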
# CCHF vOTU inh-2: confirmation of CCHF virus vOTU protease inhibitors. inhibition, % at 11.5 µM. Recombinant CCHFV vOTU, Pep-AMC fluorescence. 1,900 tested, 17% active. shares compounds with CCHF vOTU inh-1. AID 686976
# * hit, by the source's call; i = inactive; . = not tested or not shown. The list is not random: actives were taken first. Their share in the collection is about 1.4%. Rule as the data show it, unless noted: active = inhibition above about 30%; inactive = the rest.
SMILES,Sa RN4220 lethal,Mtb hypoxia rep,CCHF vOTU inh-1,SSB-PriA inh,Sa ugtP lethal,CCHF vOTU inh-2
O=C(CSC1CCCC1)N1CCOC(c2ccccc2)C1 (centres undefined),.,.,.,-9.0,.,.
Cc1cc(NS(=O)(=O)c2ccc(NC(=O)c3oc4ccccc4c3C)cc2)no1,-1.6,13.2,31.1*,-4.8,-28.0,-5.2
O=C(NC(=S)Nc1ccccc1N1CCCC1)c1ccc(F)cc1,4.6,0.4,31.9*,8.3,78.8,33.4*
N#Cc1c(NC(=O)c2ccc(Br)o2)n(-c2ccccc2)c2nc3ccccc3nc12,23.0,-9.4,29.6*,-9.5,23.2,-39.0
CCCCCC(=O)N1C[C@H](n2cc(COC(=O)c3ccccc3)nn2)[C@@H](O)C[C@@H]1c1ccc(C)cc1,.,.,34.9*,.,.,4.5
O=C(Cc1ccc2cccnc2c1)c1ccc(O)cc1O,6.4,7.1,48.1*,-7.9,17.3,-6.0
O=[N+]([O-])c1ccccc1-c1ccc(C(=S)N2CCCC2)o1,17.3,-0.5,30.1*,7.2,5.1,39.1*
CC(C)[n+]1ccn(C2=C([O-])c3ccccc3C(=O)/C2=N\S(=O)(=O)c2ccccc2)c1,4.1,-5.0,32.9*,.,4.7,31.0*
O=C(C1=C(O)C(=O)N(CCN2CCOCC2)C1c1ccccn1)c1cccs1 (centres undefined),5.7,16.2,31.3*,3.0,7.2,-9.6
CCSc1nc(=S)cc(C)[nH]1,-5.6,0.9,31.3*,-4.7,21.3,-25.3
COc1ccccc1N1CCN(C(=O)Cn2c(C)nc(C(C)(C)C)cc2=O)CC1,.,.,.,13.0,.,.
CCOc1ccccc1-c1noc([C@H]2CC(=O)N(c3c(C)cccc3C)C2)n1,.,.,.,1.0,.,.
COc1ccc(-c2sc3cc(OC)c(OC)cc3c2-c2ccc(O)cc2)cc1,13.0,-0.3,32.6*,-5.3,4.4,-0.6
CCCOC(=O)C[N+](C)(C)CCOC1CC2CCC1(C)C2(C)C (centres undefined),-3.9,-0.7,-4.0,-3.5,9.9,.
CN(C)S(=O)(=O)N1CCCC(c2nnc(-c3ccsc3)o2)C1 (centres undefined),.,.,.,3.0,.,.
COc1cc(NS(C)(=O)=O)c2ncccc2c1,.,.,.,21.0,.,.
CCOC(=O)[C@]12CCCC=C1N(CCc1ccc(OC)c(OC)c1)C(=O)[C@H](CC(=O)N1CCCC1)C2,.,.,32.6*,.,.,-23.2
CCCCCCCCN1C(=O)[C@@H](CC(=O)NCCC(C)C)C[C@@]2(C(=O)OC)C1=C[C@H](COCc1ccccc1)O[C@@H]2C,.,.,30.3*,.,.,10.0
CC(=O)NC1=C(N2CC2C)C(=O)C(NC(C)=O)=C(N2CC2C)C1=O (centres undefined),2.5,1.5,16.2,0.3,2.8,.
CC(C)CCn1c(SCc2nc(-c3ccc(Cl)cc3)no2)nc2ccsc2c1=O,.,.,.,-10.0,.,.
OCC1OC(C(N=Nc2ccccc2)=NNc2ccccc2)C(O)C1O (centres undefined),.,.,30.8*,.,.,-16.3
O=C1C/C(=C\c2ccc(Br)cc2)c2nc3ccccc3n21,.,.,.,-14.0,.,.
Cc1ccc(C(=O)N2CCCC(Nc3ccc(F)cc3)C2)cc1C (centres undefined),1.7,8.6,30.3*,7.0,0.5,4.3
CCOc1ccc(NC(=O)c2ccc([N+](=O)[O-])s2)c([N+](=O)[O-])c1,.,.,.,-8.0,.,.
O=C(NCc1ccc(F)cc1)N1CCC(c2nnc(-c3ccco3)o2)CC1,.,.,.,-5.0,.,.
SMILES,Sa RN4220 lethal,Mtb hypoxia rep,CCHF vOTU inh-1,SSB-PriA inh,Sa ugtP lethal,CCHF vOTU inh-2
COc1cc(N)c2ncccc2c1Br,4.1,6.0,105.1*,4.3,6.2,24.6
COc1cc(NC(=S)NCCc2c[nH]c3ccccc23)c(OC)cc1Cl,-1.9,3.5,3.4,9.5,-12.3,.
O=[N+]([O-])c1cccc2ccc(/C=C/c3cccc(Br)c3)nc12,-8.2,2.2,30.9*,25.5,-14.8,-12.0
COc1ccc(C(c2c(C)n(C)n(-c3ccccc3)c2=O)c2c(C)n(C)n(-c3ccccc3)c2=O)cc1OC,0.6,-7.4,-8.5,-6.2,1.6,.
CCCn1nc(NS(=O)(=O)c2cccc3nonc23)c2cc3cccc(C)c3nc21,36.6,1.6,41.6*,1.7,-0.9,14.8
COc1cccc(C2=Nc3cccc4cccc(c34)N2)c1,1.6,6.1,29.9*,40.2,5.1,-20.8
O=C(CCN1C(=O)/C(=C/c2cccs2)SC1=S)Nc1ccc(C(=O)O)c(O)c1,2.7,.,31.9*,33.4,-6.7,2.1
COC(=O)c1ccc(C(=O)Nc2ccc(-c3nc4ccccc4[nH]3)cc2)cc1,.,.,.,-13.0,.,.
O=C(Nc1ccncc1)Nc1cccc(C(F)(F)F)c1,-16.5,0.3,20.8,-3.8,-26.5,.
COC(=O)CSc1[nH]c2ccc(Br)cc2c1[N+](=O)[O-],6.5,37.3*,33.4*,0.5,-0.7,0.7
COc1cc(C(=O)Nc2cc3c4c(c2)CC(=O)N4CCC3)cc(OC)c1OC,3.6,-0.1,33.8*,-3.0,5.7,-9.5
CC(C)(C)c1ccc(S(=O)(=O)Nc2ccc(C(O)(C(F)(F)F)C(F)(F)F)cc2)cc1,.,.,48.7*,.,.,10.3
CCOC(=O)c1cc2c(ccn2C)n1CC(=O)N(Cc1ccccc1)c1ccccc1,.,.,55.3*,24.3,.,3.2
Cc1cc2cc(NC(=O)c3ccco3)ccc2[nH]1,-1.4,14.8,32.7*,16.0,-4.2,-10.9
O=C1c2ccccc2C(=O)c2c(/C=C/N3CCCCC3)ccnc21,.,.,29.8*,10.4,.,52.1*
CCCCCCCCN1C(=O)[C@@H](CC(=O)NCCCOC)C[C@@]2(C(=O)OC)C1=C[C@H](C(C)(C)C)O[C@@H]2C,.,.,36.3*,.,.,11.9
Cn1c(N)c(S(=O)(=O)NCc2ccccc2)c(=O)n(C)c1=O,1.8,4.2,9.4,-3.9,0.3,.
NC(=O)C1Cc2ccccc2N1S(=O)(=O)c1cccc(F)c1 (centres undefined),.,.,.,-7.0,.,.
CCCOC(=S)NC(=O)c1sc2ccccc2c1Cl,33.9,6.0,1.6,2.8,3.0,.
Cc1ccc(NC2=C(NC(=O)c3ccccc3)C(=O)c3ccccc3C2=O)cc1Cl,86.0*,7.0,51.4*,17.5,88.4*,42.1*
CCCCn1c(NC(=O)c2ccccc2)c(C#N)c2nc3ccccc3nc21,54.1,2.0,121.0*,56.2*,38.0,90.0*
O=C(CCN1C(=O)/C(=C\C=C\c2ccccc2)SC1=S)Nc1cccc(C(=O)O)c1,9.0,15.9,33.2*,-6.9,7.2,4.7
CC1SC(=N/N=C/c2ccco2)N(Cc2ccccc2)C1=O (centres undefined),.,.,.,i,.,.
CCc1nc2c(OCCC3CCCCC3)cccn2c1N(C)C(=O)c1ccncc1,.,.,31.5*,.,.,-1.2
Cc1ccc2c(c1)[C@H](c1ccccc1)N(C(=O)c1ccccc1C)CC(=O)N2,.,.,.,-3.0,.,.
SMILES,Sa RN4220 lethal,Mtb hypoxia rep,CCHF vOTU inh-1,SSB-PriA inh,Sa ugtP lethal,CCHF vOTU inh-2
OC(c1ccccc1)(c1ccccc1)C1CCN(CCCOc2cccc(Cl)c2)CC1,.,.,37.5*,.,.,-0.9
O=C(CCN1C(=O)/C(=C/c2cccs2)SC1=S)Nc1ccc(O)cc1,2.1,6.1,11.0,3.4,7.1,.
O=C(NN=Cc1ccccc1[N+](=O)[O-])C(=O)N1CCCC1,3.6,7.3,.,-6.8,10.0,.
CCCCN(C)C(=O)c1ccc(Nc2nc(C(N)CCc3ccccc3)cs2)nc1 (centres undefined),.,.,25.1,.,.,.
O=C(Nc1ccccc1)C(=O)Nc1nc(-c2ccccn2)cs1,.,.,.,35.0,.,.
O=C1CCCC(=NNC(=O)c2ccc(CN3c4cccc5cccc(c45)S3(=O)=O)cc2)C1,10.0,7.2,.,-4.0,-9.1,.
